Test results as given in the supplement of paper PMC13380429.
Unmarked numbers belong to inactive results.

What follows are compounds tested on Vero E6 infected with SARS-CoV-2 (assay: inhibition of SARS-CoV-2 cytopathic effect; higher = more antiviral protection, active = above 15). Conditions: 1 nM; 48 h.

Structure (SMILES)	inhibition of SARS-CoV-2 cytopathic effect [%]
Cc1cc(I)ccc1Nc1c(C(=O)NOCC2CC2)cc(F)c(F)c1F	0.41
CO[C@H]1C[C@H](O[C@H]2[C@H](C)O[C@@H](O[C@@H]3/C(C)=C/C[C@@H]4C[C@@H](C[C@]5(C=C[C@H](C)[C@@H](C6CCCCC6)O5)O4)OC(=O)[C@@H]4C=C(C)[C@@H](O)[C@H]5OC/C(=C\C=C\[C@@H]3C)[C@]54O)C[C@@H]2OC)O[C@@H](C)[C@@H]1O [doramectin]	0.81
Cc1c(N)nc([C@H](CC(N)=O)NC[C@H](N)C(N)=O)nc1C(=O)N[C@H](C(=O)N[C@H](C)[C@@H](O)[C@H](C)C(=O)N[C@H](C(=O)NCCc1nc(-c2nc(C(=O)NCCC[S+](C)C)cs2)cs1)[C@@H](C)O)[C@@H](OC1OC(CO)C(O)C(O)C1OC1OC(CO)C(O)C(OC(N)=O)C1O)c1cnc[nH]1 (some centres undefined) [bleomycin]	-3.91
c1ccc2c(CC3=NCCN3)cccc2c1 [naphazoline]	1.08
CC(C)(N)Cc1ccccc1 [phentermine]	2.16
FC(F)(F)c1ccc(CNc2ccc(Cc3c[nH]c4ncc(Cl)cc34)cn2)cn1 [pexidartinib]	0.78
COc1ccc(-c2oc3c(CC=C(C)C)c(O[C@@H]4O[C@H](CO)[C@@H](O)[C@H](O)[C@H]4O)cc(O)c3c(=O)c2O[C@@H]2O[C@@H](C)[C@H](O)[C@@H](O)[C@H]2O)cc1 [icariin]	4.38
O=C(COc1ccc(Cl)cc1)N1CCN(Cc2ccc3c(c2)OCO3)CC1 [fipexide]	-0.21
O=C1CC[C@@H](C(=O)N2CSC[C@H]2C(=O)O)N1 [pidotimod]	-1.03
Cc1ccccc1-n1c(CF)nc2ccc(N)cc2c1=O [afloqualone]	-0.9
CN1c2cc3c(cc2N=C(c2ccc(C(=O)O)cc2)c2ccccc21)C(C)(C)CCC3(C)C	4.92
c1coc(CNc2ncnc3[nH]cnc23)c1 [kinetin]	-0.75
NC(=O)CC[C@H](N)C(=O)O [L-glutamine]	0.7
COc1ccc(C(=O)/C(Cc2cc(OC)c(OC)c(OC)c2)=C(\C(=O)O)c2ccc3c(c2)OCO3)cc1	-2.66
C[S+](CC[C@H](N)C(=O)O)C[C@H]1O[C@@H](n2cnc3c(N)ncnc32)[C@H](O)[C@@H]1O (some centres undefined) [ademetionine]	-2.98
CCC[C@@]1(CCc2ccccc2)CC(O)=C([C@H](CC)c2cccc(NS(=O)(=O)c3ccc(C(F)(F)F)cn3)c2)C(=O)O1 [tipranavir]	-0.16
CC(C)(C)CC(C)(C)c1ccc(OCCOCC[N+](C)(C)Cc2ccccc2)cc1 [benzethonium]	-8.35
CCC(C)SSc1ncc[nH]1 (centres undefined)	-1.26
CCN1CCC[C@H]1CNC(=O)c1c(OC)ccc(Br)c1OC [remoxipride]	-2.39
CC(=C(CCOC(=O)C(C)C)SSC(CCOC(=O)C(C)C)=C(C)N(C=O)Cc1cnc(C)nc1N)N(C=O)Cc1cnc(C)nc1N (stereo in doubt) [sulbutiamine]	2
O=C(Oc1cccc2cccnc12)c1ccccc1 [benzoxiquine]	1.28
O=P(O)(NCCCl)NCCCl [palifosfamide]	0.85
O=P(O)(O)CN(CCN(CP(=O)(O)O)CP(=O)(O)O)CP(=O)(O)O	-3.44
Clc1ccc(COC(Cn2ccnc2)c2ccc(Cl)cc2Cl)c(Cl)c1 (centres undefined) [miconazole]	-1.92
CC(C)(O)CC(=O)NCCn1ccc2ncnc(Nc3ccc(Oc4cccc(C(F)(F)F)c4)c(Cl)c3)c21	4.78
CCOC(=O)[C@@H](N)Cc1ccc(-c2cc(O[C@H](c3ccc(Cl)cc3-n3ccc(C)n3)C(F)(F)F)nc(N)n2)cc1 [telotristat-ethyl]	-0.32
CC[C@@H](C(N)=O)N1CCCC1=O [levetiracetam]	0.86
O=C1NC(c2ccccc2)(c2ccccc2)C(=O)N1COP(=O)(O)O [fosphenytoin]	2.33
Cc1cc(-c2cc(OC(=O)c3ccccc3)ccc2Cl)cc2nnc(Nc3ccc(OCCN4CCCC4)cc3)nc12	-2.62
